Our source for the fold change permeability values is PubChem BioAssay.

Values without a mark were called inactive. Activity calls are given as the source filed them. Rule as the data show it: active = fold change permeability below about 0.7 or above about 1.3; inactive = in between.

This assay is described as follows: modulators of brain endothelial barrier permeability, primary screen, cell-based, FITC-avidin fluorescence, HTS (AID 1963498). Also: test concentration not given here. Conditions: actives lie on both sides.
As to `O=C(O)c1cc2cc(F)ccc2[nH]1`, the fold change permeability is 1.2.

On to `CC(C)NNC(=O)c1ccncc1`, for which the fold change permeability was 0.6 (active).

As for `Cc1cccc(-c2[nH]ncc2-c2ccc3ncccc3n2)n1`, the fold change permeability is 0.7 (active).

`CC12CC3CC(C)(C1)CC(N)(C3)C2`: the fold change permeability was 0.8.

As to `O=C1CCC(c2ccc(-n3ccnc3)cc2)=NN1`, the fold change permeability was 1.1.

As for `CCCCCCCC/C=C\CCCCCCCC(=O)NCCO`, the fold change permeability is 1.2.

With `CC[N+](CC)(CC)CC(=O)Nc1c(C)cccc1C`, the fold change permeability was 1.5 (active).

Turning to `CN1CCC(=C2c3ccccc3C=Cc3ccccc32)CC1`, the fold change permeability was 1.1.

Take `C=CC(N)CCC(=O)O` (centres undefined): the fold change permeability was 1.5 (active).

Turning to `CC(C)NCC(O)c1ccc(NS(C)(=O)=O)cc1` (centres undefined), the fold change permeability was 0.7 (active).

In the case of `O=C(NCCc1nccs1)c1cnc2c(SSc3cccc4cc(C(=O)NCCc5nccs5)cnc34)cccc2c1`, the fold change permeability is 0.7 (active).

For the molecule `Cc1nc(N=Nc2ccc(S(=O)(=O)O)cc2S(=O)(=O)O)c(COP(=O)(O)O)c(C=O)c1O`, the fold change permeability was 0.9.

Turning to `C#CCN(C)CCCOc1ccc(Cl)cc1Cl`, the fold change permeability is 1.3 (active).

Regarding `C[C@H](N[C@@H](CCc1ccccc1)C(=O)O)C(=O)N1CCC[C@H]1C(=O)O`, the fold change permeability is 0.6 (active).

As to `CCc1ccc(OCC(=O)Nc2ccc(F)c([N+](=O)[O-])c2)cc1`, the fold change permeability was 1.1.

For the molecule `CC1(C)NC(=O)N(c2ccc([N+](=O)[O-])c(C(F)(F)F)c2)C1=O`, the fold change permeability is 1.1.

`Cc1ccc(Cl)c(Nc2ccccc2C(=O)O)c1Cl`: the fold change permeability is 1.3 (active).

As for `NCCCCN=C(N)N`, the fold change permeability is 1.3 (active).

`O=C(Nc1ccccc1)c1cc([N+](=O)[O-])ccc1Cl`: the fold change permeability was 1.5 (active).

Take `CC(C)C[C@H](C(=O)O)c1cc(-c2ccc(C(F)(F)F)cc2)cc(-c2ccc(C(F)(F)F)cc2)c1`: the fold change permeability is 0.9.

For the molecule `N#Cc1c2nc3ccccc3nc2n2ccc(NC(=O)c3cccs3)cc12`, the fold change permeability is 1.2.

For the molecule `C[C@H](Cc1ccccc1)Nc1ncnc2c1ncn2[C@@H]1O[C@H](CO)[C@H](O)C1O` (some centres undefined), the fold change permeability is 1.3 (active).

Turning to `CCN(Cc1ccncc1)C(=O)C(CO)c1ccccc1` (centres undefined), the fold change permeability is 1.6 (active).

Take `Cc1nc2c([nH]1)c(=O)n(C)c(=O)n2Cc1ccco1`: the fold change permeability was 0.7 (active).

Regarding `N[C@H](C(=O)O)c1cc(O)cc(O)c1`, the fold change permeability is 1.2.

As for `CCOC(=O)C1=C(C)NC(C)=C(C(=O)OC)C1c1cccc([N+](=O)[O-])c1` (centres undefined), the fold change permeability is 0.8.

Turning to `CCN(C)C(=O)C1(CCOc2ccccc2)CCN(Cc2ccc(O)c(Cl)c2)CC1`, the fold change permeability is 1.

Consider `C[C@@]12C(=O)OC(=O)[C@]1(C)[C@H]1CC[C@@H]2O1`, for which the fold change permeability was 1.1.

With `CC1CCN(CC[C@H]2CCCN2S(=O)(=O)c2cccc(O)c2)CC1`, the fold change permeability is 0.7 (active).

As for `C1CCc2nnnn2CC1`, the fold change permeability is 1.3 (active).

With `N=S(=O)(O)Cc1noc2ccccc12`, the fold change permeability was 1.9 (active).

Take `CCCCCN=C(N)N/N=C/c1c[nH]c2ccc(OC)cc12`: the fold change permeability is 0.9.

As for `NC1(C(=O)O)CCCCC1`, the fold change permeability was 1.

In the case of `Nc1nc(N)c2nc(-c3ccccc3)c(N)nc2n1`, the fold change permeability is 1.4 (active).

Regarding `C=CCNc1ncnc2ccc(Br)cc12`, the fold change permeability was 1.2.

For `Nc1nc2[nH]c(=O)cnc2c(=O)[nH]1`, the fold change permeability is 1.4 (active).

For the molecule `COc1ccccc1N1CCN(CCCNc2cc(=O)n(C)c(=O)n2C)CC1`, the fold change permeability was 1.4 (active).

On to `CN1[C@@H](CC(=O)c2ccccc2)CCC[C@H]1C[C@H](O)c1ccccc1`, for which the fold change permeability was 1.3 (active).

Regarding `CC(=O)/C(C)=N/O`, the fold change permeability was 1.
